Bioassay records: PubChem, National Center for Advancing Translational Sciences (NCATS)
GoLoco inh red: blocks human Gai1 binding to RGS12 GoLoco peptide, red readout. Potency, µM (titrated, usually from 61.6 µM), hits mostly inhibitors. AID 880. Gai1:RGS12 GoLoco peptide FP, rhodamine, 10 min. actives 0.44% (n = 230,000); active = well fitted inhibition curve with a large enough effect, not every such curve was filed as active; inactive = no such curve, though single readings can be large or run the other way; note: nearly all actives have a fitted effect of over 30% in size
HTT ATP protect: protects HTT-Q103 PC12 cells, measured by ATP | AID 1471 | actives 0.14% (n = 230,000) | PC12 HTT-Q103 induced, cytoprotection, ATP luminescence, 40 h | Potency, µM (doses to about 56.4 µM), hits mostly activators; note: nearly all actives have a fitted effect of over 45% in size
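Quantitative HTS on tebufenozide-induced (100 nM) PC12 cells expressing HTTQ103 exon 1–GFP; compounds tested as a concentration series; survival measured via cellular ATP.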
VDR inhibitor: vitamin D3 receptor (human) inhibition. P11473. VDR-SRC2-3 peptide fluorescence polarization, 2 h. Potency, µM, actives largely listed as inhibitors. actives 0.93% (n = 400,000). AID 504847
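Two reagent solutions held at 4 deg C in the dark were dispensed, compounds pinned at 23 nl, and the mixture incubated 2 h at room temperature. Read-out: fluorescence polarization of VDR–SRC2-3 peptide binding.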
KDM4E inh: blocks human JMJD2E demethylase activity | B2RXH2 | JMJD2E catalytic domain, FDH-coupled NADH fluorescence (FDH is formaldehyde dehydrogenase) | Potency, µM (highest dose often 57.1 µM), most hits filed as inhibitors | actives 1.6% (n = 230,000) | AID 2147; active = well fitted inhibition curve with a large enough effect, not every such curve was filed as active; inconclusive = small, poorly fitted or top-dose-only effect, or another doubt; inactive = no such curve, though single readings can be large or run the other way; note: nearly all actives have a fitted effect of over 50% in size
Target sequence (B2RXH2 1-337 limits assumed): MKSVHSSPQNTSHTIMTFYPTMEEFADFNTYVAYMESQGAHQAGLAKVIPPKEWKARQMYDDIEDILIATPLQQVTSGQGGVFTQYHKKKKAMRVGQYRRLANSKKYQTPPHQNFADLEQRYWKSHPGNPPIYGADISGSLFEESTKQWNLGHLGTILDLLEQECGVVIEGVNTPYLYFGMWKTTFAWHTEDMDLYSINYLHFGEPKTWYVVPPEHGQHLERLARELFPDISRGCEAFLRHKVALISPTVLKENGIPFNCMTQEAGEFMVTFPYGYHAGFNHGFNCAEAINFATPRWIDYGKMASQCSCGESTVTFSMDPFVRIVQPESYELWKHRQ
Coupling enz: coupling enzyme interference in Giardia aldolase counter-screen | coupling enzyme system counterscreen, AmpLite Red fluorescence | activity change, negative = inhibition, % at 58.2 µM, hits read low | actives 0.67% (n = 290,000); in the data active = activity change below about -30%
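Counterscreen of the coupled detection system alone, without aldolase: glyceraldehyde-3-phosphate coupling enzymes plus AmpLite Red readout. Compounds at 57.5 uM final, 10 min RT preincubation, 20 min RT reaction, fluorescence 525/598 nm.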
HttQ103 aggreg: reduces HttQ103-GFP aggregates in PC12 cells. PC12 HttQ103-GFP aggregates, Acumen cytometry, 40 h. Potency, µM (series often up to 46.1 µM), usual class: inhibitors. actives 1.1% (n = 220,000); note: nearly all actives have a fitted effect of over 60% in size
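Multiplexed with ATP-based cell death, this channel scores GFP aggregates in PC12 cells expressing inducible HTTex1-Q103-GFP. Induction used 100 nM tebufenozide; compounds were tested in concentration series.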
Large screens that a line does not name were inactive; ! = not confirmed by another sample. Hits are enriched below; roughly 2.3% of the tested compounds scored in any of these assays. Unless noted, calls come from the whole dose curve; as a rule, active = well fitted curve in the direction sought with a large enough effect; inconclusive = small, poorly fitted or top-dose-only effect, or another doubt; inactive = no such curve, though single readings can be large; an effect the other way counts as inactive or inconclusive.

NC(=O)[C@@H]1CCCN1C(=O)C(Cc1cnc[nH]1)NC(=O)C1CCC(=O)N1 (stereo partly specified)	none (no result: GoLoco inh red, HTT ATP protect, KDM4E inh, HttQ103 aggreg)
Cc1cccc(NS(=O)(=O)c2ccc(C3CCCCC3)cc2)c1	HttQ103 aggreg 11µM
COc1ccc(NS(=O)(=O)c2cccc(C(=O)N/N=C(\C)c3ccc(-n4ccnc4)cc3)c2)cc1	KDM4E inh inconclusive, Coupling enz -46.0
Cc1ccc(N(C)C(=O)CN2C(=O)CCc3cc(S(=O)(=O)N4CCOCC4)ccc32)cc1	none (no result: GoLoco inh red, HTT ATP protect, KDM4E inh, Coupling enz, HttQ103 aggreg)
CC(C)(C)C1=CC=C(C(C)(C)C)C(=O)C1=O	Coupling enz -59.6 (no result: VDR inhibitor)
COc1ccccc1-c1nnc(SCC(=O)NCc2c(C)c(Cl)cc(C(C)C)c2O)o1	HttQ103 aggreg 13µM
COC(=O)c1ccc(COc2ccc3c(c2)CCC3)o1	none
Cc1c(NC(=S)N/N=C\c2ccccc2O)c(=O)n(-c2ccccc2)n1C	KDM4E inh inconclusive, HttQ103 aggreg inconclusive
COc1ccc(C2CC(=O)c3cc(-c4nc(-c5ccc(C)cc5)cs4)c(=O)[nH]c3C2)cc1 (stereo unspecified)	none (no result: GoLoco inh red, HTT ATP protect, KDM4E inh, Coupling enz, HttQ103 aggreg)
COc1ccc(N2CSC3=C(C#N)C(c4ccc(OC)c(OC)c4)CC(=O)N3C2)c(OC)c1 (stereo unspecified)	VDR inhibitor 32µM, Coupling enz -43
C=CCC(O)(/C=C/c1ccccc1)c1ccccc1 (stereo unspecified)	none (no result: HttQ103 aggreg)
O=C(NCCN1CCOCC1)c1cc(Cl)ccc1Cl	none (no result: GoLoco inh red, HTT ATP protect, KDM4E inh, HttQ103 aggreg)
Cc1cccc(NC(=O)C2CC(O)CN2C(=O)OCc2ccccc2)c1 (stereo unspecified)	none
NC(=O)c1sc2nc3c(c(-c4cccs4)c2c1N)CCCC3	HTT ATP protect 16µM (no result: VDR inhibitor, HttQ103 aggreg)
O=C(CSc1nc2c(cnn2-c2ccccc2)c(=O)[nH]1)N1N=C(c2cccs2)CC1c1ccc(F)cc1 (stereo unspecified)	KDM4E inh 4µM (no result: HTT ATP protect)
COc1cccc(/C=N/NC(=O)c2ccc3nc[nH]c3c2)c1O	KDM4E inh 10µM
CCOC(=O)c1cnc2ccc(Cl)cc2c1N1CCN(C)CC1	none
O=C(Cn1cc(S(=O)(=O)c2ccccc2)c(=O)c2cc(Cl)ccc21)Nc1ccc2c(c1)OCO2	none (no result: GoLoco inh red, HTT ATP protect, KDM4E inh, Coupling enz, HttQ103 aggreg)
CC(C)c1noc(-c2ccccc2OCC(=O)Nc2ccc([N+](=O)[O-])cc2)n1	none (no result: GoLoco inh red, HTT ATP protect, KDM4E inh, Coupling enz, HttQ103 aggreg)
Nc1c(C(=O)NC2CC2)sc2nc3c(c(-c4ccco4)c12)CC/C3=C/c1ccco1	KDM4E inh inconclusive, Coupling enz -35
CC(=O)Nc1ccc2cc3ccc(NC(C)=O)cc3nc2c1	KDM4E inh inconclusive, Coupling enz -33
CC(=O)Nc1sc(N/N=C\c2ccc(O)cc2)nc1-c1cccs1	none
CC1=CC(=NOC(=O)/C=C/c2ccccc2)C=C(C)C1=O	VDR inhibitor inconclusive, Coupling enz -45
COc1ccc2c(c1)c1ncnc(N3CCN(Cc4ccc5c(c4)OCO5)CC3)c1n2C	HTT ATP protect inconclusive, KDM4E inh inconclusive, HttQ103 aggreg inconclusive (no result: VDR inhibitor)
Cc1cc(C)c(C(=O)CN2C(=O)C(=O)N(C3CCCC3)C2=O)cc1C	none (no result: GoLoco inh red, HTT ATP protect, KDM4E inh, Coupling enz, HttQ103 aggreg)
COc1ccc(O)c(/C=N/NC(=O)c2ccc(CSc3nc(C)cc(C)n3)cc2)c1	KDM4E inh inconclusive, HttQ103 aggreg 5.6µM
Cc1ccc(NC(=O)c2ccccc2NS(=O)(=O)c2ccc(Cl)s2)cc1	HttQ103 aggreg 3.16µM
CCOc1nc(NC2CCCC2)nc(N2CCC(C)CC2)n1	VDR inhibitor 79.4µM (no result: GoLoco inh red, HTT ATP protect, KDM4E inh, HttQ103 aggreg)
COc1ccc(S(=O)(=O)/N=C2/C=CC(=O)C(C)=C2C)cc1	VDR inhibitor inconclusive
CN1CCN(c2ncc3nc(-c4cc(F)cc(F)c4)c(=O)n(CCc4ccccc4)c3n2)CC1	none (no result: KDM4E inh, HttQ103 aggreg)
CCCN(CCC)c1ncnc2nc[nH]c12	HttQ103 aggreg 7.9µM
CCOC(=O)c1cc(C(=O)OCC)cc(-n2c(C)cc(C(=O)CN3CCOCC3)c2C)c1	KDM4E inh 13µM
CCn1c(C)nc2cc(C(=O)N/N=C/c3cccc(OC)c3O)ccc21	HttQ103 aggreg 2µM
Cc1ccc(CN2CC(C(=O)NCCCSc3ccccc3)CC2=O)cc1 (stereo unspecified)	none (no result: GoLoco inh red, HTT ATP protect, KDM4E inh, Coupling enz, HttQ103 aggreg)
N[C@H](Cc1ccc(F)cc1)C(=O)O	none (no result: GoLoco inh red, VDR inhibitor, KDM4E inh, Coupling enz, HttQ103 aggreg)
